The values that follow come from PubChem BioAssay.

Assay [1] is described as follows: E. coli DRC41 culture turbidity changes, primary screen, E. coli filamentation inducer project, strain DRC41, OD650, 48 h (AID 1152).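 Further: E. coli MC1000 strain DRC41 lacking acrAB efflux pump and sulA.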 Particulars: E. coli DRC41 (acrAB sulA), higher = more signal, called active from +8 up or from −8 down.
The nature of assay [2]: small-molecule binders of probe aLefty1, primary screen, biochemical, small-molecule microarray, 635/667 nm fluorescence (AID 1153).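 Further: score merges spot fluorescence with signal-to-noise ratio from the scanned slide images.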 Particulars: higher = more signal.
Assay [3] is described as follows: PSAC antagonists in infected red cells, primary screen, cell-based, P. falciparum Indochina, OD700, 1 h (AID 1154). Particulars: P. falciparum Indochina infected RBC osmotic lysis, higher = more signal, called active from +8 up or from −8 down.
The nature of assay [4]: PSAC antagonists in infected red cells, primary screen, cell-based, P. falciparum Indochina, OD700, 2 h (AID 1155).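 Further: lysis reports solute entry through the parasite surface anion channel PSAC; channel blockers reduce lysis of infected cells.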 Particulars: P. falciparum Indochina infected erythrocytes, osmotic lysis OD700; higher = more signal, called active from +8 up or from −8 down.
The nature of assay [5]: osmotic lysis modulators in infected erythrocytes, primary screen, PSAC antagonist project, cell-based, P. falciparum Indochina, OD700, 3 h (AID 1156). The note with it: higher = more signal, called active from +8 up or from −8 down.
Assay [6] can be described thus: PSAC antagonists in infected red cells, primary screen, cell-based, P. falciparum Indochina, OD700, 18 h (AID 1157). Particulars: P. falciparum Indochina infected erythrocytes, osmotic lysis OD700, 18 h; higher = more signal, called active from +8 up or from −8 down.
The nature of assay [7]: modulators of S6 phosphorylation in cells, primary screen, cell-based, A549, cytoblot, luminescence, serum-stimulated (AID 1158).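 Further: serum-stimulated A549 lung adenocarcinoma cells; signal is phosphorylated S6 detected by cytoblot immunostaining with HRP secondary.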 Particulars: A549 phospho-S6 cytoblot, 5 h, higher = more signal.
Assay [8] deals with NADPH oxidase 2 (Homo sapiens) (UniProt P04839). The assay is described as follows: NOX2-dependent H2O2 signal modulators, primary screen, NOX inhibitor project, cell-based, HEK293-NOX2, PMA-stimulated, Amplex Red fluorescence (AID 1159). Further: test concentration not given here. The note with it: 45 min, higher = more signal, called active from +8 up or from −8 down.
NADPH oxidase 2 (Homo sapiens), sequence (P04839 whole entry, looked up): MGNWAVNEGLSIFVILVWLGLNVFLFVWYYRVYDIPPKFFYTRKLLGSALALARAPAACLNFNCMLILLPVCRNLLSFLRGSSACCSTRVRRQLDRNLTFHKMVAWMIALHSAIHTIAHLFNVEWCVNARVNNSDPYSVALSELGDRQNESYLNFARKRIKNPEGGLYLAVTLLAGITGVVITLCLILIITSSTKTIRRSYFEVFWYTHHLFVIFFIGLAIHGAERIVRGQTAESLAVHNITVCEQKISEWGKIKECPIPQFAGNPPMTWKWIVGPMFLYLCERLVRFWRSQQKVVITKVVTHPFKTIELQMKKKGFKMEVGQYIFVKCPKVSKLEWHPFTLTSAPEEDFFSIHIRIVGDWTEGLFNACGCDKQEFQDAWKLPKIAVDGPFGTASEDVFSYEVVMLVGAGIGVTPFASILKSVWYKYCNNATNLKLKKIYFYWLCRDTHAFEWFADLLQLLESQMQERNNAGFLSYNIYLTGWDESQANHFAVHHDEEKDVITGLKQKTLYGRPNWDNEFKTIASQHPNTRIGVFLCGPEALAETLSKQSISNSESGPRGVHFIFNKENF
Assay [9] deals with NADPH oxidase 4 (Homo sapiens) (UniProt Q9NPH5). The assay is described as follows: NOX4-dependent H2O2 signal modulators, primary screen, NOX inhibitor project, cell-based, HEK293-NOX4, tetracycline-induced, Amplex Red fluorescence (AID 1160). Particulars: 45 min, higher = more signal, called active from +8 up or from −8 down.
NADPH oxidase 4 (Homo sapiens), sequence (Q9NPH5 whole entry, looked up): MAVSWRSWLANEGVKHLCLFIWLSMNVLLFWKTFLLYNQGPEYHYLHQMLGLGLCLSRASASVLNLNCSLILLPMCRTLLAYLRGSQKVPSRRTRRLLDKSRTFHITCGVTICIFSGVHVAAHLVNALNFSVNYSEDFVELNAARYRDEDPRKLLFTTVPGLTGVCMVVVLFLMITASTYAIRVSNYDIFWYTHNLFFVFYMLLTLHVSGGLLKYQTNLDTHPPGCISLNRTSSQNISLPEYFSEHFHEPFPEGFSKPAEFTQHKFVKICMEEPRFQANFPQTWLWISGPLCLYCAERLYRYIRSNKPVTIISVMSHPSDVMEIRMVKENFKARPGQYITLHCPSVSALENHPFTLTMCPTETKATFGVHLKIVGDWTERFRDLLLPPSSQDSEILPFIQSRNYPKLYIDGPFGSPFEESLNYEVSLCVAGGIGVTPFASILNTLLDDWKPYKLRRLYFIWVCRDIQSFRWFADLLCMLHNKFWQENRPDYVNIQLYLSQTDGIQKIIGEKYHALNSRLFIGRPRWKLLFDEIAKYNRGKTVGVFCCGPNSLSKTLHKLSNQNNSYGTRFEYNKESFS
Assay [10] addresses NADPH oxidase 5 (Homo sapiens) (UniProt Q96PH1). The assay is described as follows: NOX5-dependent H2O2 signal modulators, primary screen, NOX inhibitor project, cell-based, HEK293-NOX5, Amplex Red fluorescence (AID 1161). The note with it: HEK293-NOX5, ionomycin, 45 min, higher = more signal.
Assay [11] can be described thus: A549 cell viability effects, profiling panel, calcein-AM fluorescence, 48 h, basal (AID 1162). Further: test concentration not given here. Particulars: higher = more signal.
The nature of assay [12]: adipocyte viability effects, profiling panel, cell-based, 3T3-L1 adipocytes, calcein-AM fluorescence, 48 h, basal (AID 1163). Further: test concentration not given here. Particulars: 3T3-L1 adipocytes viability, higher = more signal.
Assay [13] is described as follows: HepG2 cell viability effects, profiling panel, calcein-AM fluorescence, 48 h, basal (AID 1164). Further: test concentration not given here. The note with it: higher = more signal.
Assay [14] in a line: MM1S cell viability effects, profiling panel, calcein-AM fluorescence, 48 h, basal (AID 1165).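 Further: viability of MM1S multiple myeloma cells under basal unstimulated conditions; test concentration not given here.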 The note with it: higher = more signal.
Assay [15] is described as follows: basal RPMI8226 viability, no added stimulus, profiling panel, cell-based, calcein-AM fluorescence, 48 h, PK04 Diversity Set (AID 1166).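 Further: cells grown under basal conditions without added stimulus; test concentration not given here.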 Particulars: RPMI8226 myeloma viability, higher = more signal.
Assay [16] in a line: basal HepG2 mitochondrial membrane potential changes, profiling panel, cell-based, JC-1 fluorescence, 24 h, 100 nL compound (AID 1167). Further: test concentration not given here. The note with it: higher = more signal.
A short description of assay [17]: basal 3T3-L1 adipocyte mitochondrial potential changes, profiling panel, cell-based, JC-1 fluorescence, 3T3-L1 adipocytes, 24 h, 100 nL compound (AID 1168). Further: test concentration not given here. The note with it: JC-1 mitochondrial fluorescence, higher = more signal, called active from +8 up or from −8 down.
Assay [18] can be described thus: basal RPMI8226 mitochondrial membrane potential changes, profiling panel, cell-based, JC-1 fluorescence, 24 h, 100 nL compound (AID 1169). Further: test concentration not given here. Particulars: RPMI8226 myeloma, JC-1 mitochondrial potential fluorescence, higher = more signal.
The nature of assay [19]: basal MM1S mitochondrial membrane potential changes, profiling panel, cell-based, JC-1 fluorescence, 24 h, 100 nL compound (AID 1170). Further: test concentration not given here. Particulars: higher = more signal.
Assay [20] is described as follows: A549 lung cancer cell viability effects, profiling panel, resazurin fluorescence, 24 h, PK04 Diversity Set (AID 1171). Further: test concentration not given here. The note with it: higher = more signal, called active from +8 up or from −8 down. Background: Resazurin is reduced to fluorescent resorufin, in cell work by metabolically active cells.

Structures are written as SMILES. Active and inactive are the calls of the source.

NADPH oxidase 5 (Homo sapiens), sequence (Q96PH1 whole entry, looked up): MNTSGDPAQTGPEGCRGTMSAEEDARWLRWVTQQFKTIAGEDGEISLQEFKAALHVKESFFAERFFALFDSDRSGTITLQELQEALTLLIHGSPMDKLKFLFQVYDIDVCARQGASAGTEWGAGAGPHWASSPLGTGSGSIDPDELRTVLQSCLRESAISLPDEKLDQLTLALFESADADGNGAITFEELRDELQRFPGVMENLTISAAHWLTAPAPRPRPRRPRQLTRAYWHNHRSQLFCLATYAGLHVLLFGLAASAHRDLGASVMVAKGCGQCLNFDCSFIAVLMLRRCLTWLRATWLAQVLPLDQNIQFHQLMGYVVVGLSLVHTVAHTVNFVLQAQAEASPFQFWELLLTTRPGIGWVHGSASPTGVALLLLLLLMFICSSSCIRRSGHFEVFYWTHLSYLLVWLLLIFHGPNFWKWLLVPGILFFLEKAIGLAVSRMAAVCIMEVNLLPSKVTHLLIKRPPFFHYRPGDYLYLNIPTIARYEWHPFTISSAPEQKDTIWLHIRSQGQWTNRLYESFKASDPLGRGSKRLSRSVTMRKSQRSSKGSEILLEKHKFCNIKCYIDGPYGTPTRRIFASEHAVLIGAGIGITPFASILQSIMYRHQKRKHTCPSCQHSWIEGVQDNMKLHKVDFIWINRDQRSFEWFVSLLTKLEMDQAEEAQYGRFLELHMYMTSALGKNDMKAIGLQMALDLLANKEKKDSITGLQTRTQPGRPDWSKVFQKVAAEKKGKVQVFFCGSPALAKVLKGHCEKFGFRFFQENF

For `CCCCCCC#C[Si](O[C@H](c1ccccc1)c1cn([C@H](C)c2ccccc2)nn1)(C(C)C)C(C)C`, the z-score in [1] is 2.21 (inactive); in assay [3] it was 1.18 (inactive); in assay [4], -0.0458 (inactive); in assay [5] it was -0.0391 (inactive); in assay [6] it was -0.0352 (inactive); in [7], 0.138. For the same compound, the z-score was 0.054 (inactive) in assay [8]; -0.749 (inactive) in assay [9]; 0.268 in assay [10]; -0.577 in assay [11]; -1.2 in [12]; 0.0417 in assay [13]. The z-score in [14] was 0.227; in [15], 0.0204; in assay [16], 3.36; in assay [17], -0.0744 (inactive); in [18], -0.846; in assay [19] it was -1.19. For the same compound, the z-score in assay [20] is 2.74 (inactive). In assay [2], this compound came in with a composite z-score of -0.234.
Regarding `[N-]=[N+]=NCc1ccccc1[C@H]1OC(c2ccc(OCCCO)cc2)=N[C@@]1(Cc1ccccc1)C(=O)O`, the z-score in [1] is -1.02 (inactive); in assay [3] it was 17.6 (active); in assay [4], 1.59 (inactive); in assay [5] it was -0.907 (inactive); in [6], 0.246 (inactive); in assay [7], -0.239. The z-score in assay [8] is 0.861 (inactive); in assay [9], 1.27 (inactive); in assay [10], 1.65; in assay [11], 1.17; in [12] it was -1.06; in [13] it was 0.991. Besides, the z-score in assay [14] is 0.791; in assay [15], 0.465; in assay [16], -0.0179; in [17], 0.241 (inactive); in [18], -0.491; in assay [19] it was -0.804. Further, the z-score in [20] was 0.932 (inactive). Also, in assay [2], the composite z-score was -0.166.
Consider `CC1CC/C=C\[C@H]2OC34C=CCN(CCN5CCOCC5)C(=O)[C@H]3N(CCCCCO)C(=O)[C@@H]4C2C(=O)O1` (stereo not given in full), for which the z-score in [1] was -0.346 (inactive); in assay [3] it was 0.851 (inactive); in assay [4], 0.618 (inactive); in [5], 0.007 (inactive); in assay [6], 0.257 (inactive); in assay [7], 0.165. The z-score in assay [8] was 0.545 (inactive); in assay [9] it was -0.277 (inactive); in assay [10], 1.03; in [11], -0.365; in assay [12] it was 0.374; in [13] it was 0.68. The z-score was 1.09 in assay [14]; 0.0186 in assay [15]; -0.461 in [16]; -0.189 (inactive) in [17]; -0.0345 in assay [18]; -0.107 in [19]. Also, the z-score in [20] was -0.19 (inactive). For the same compound, the composite z-score in [2] is -0.409.
As to `COc1ccc([Si](C)(C)[C@@H]2[C@@H](CCO)O[C@]3(C(=O)N(Cc4cccc(N(C=O)c5ccccc5)c4)c4ccccc43)[C@H]2C)cc1`, the z-score in assay [1] was 0.313 (inactive); in assay [3], 4.07 (inactive); in [4], 0.49 (inactive); in [5], 2.32 (inactive); in assay [6], -1.17 (inactive); in assay [7], 0.62. Further, the z-score in assay [8] is 0.773 (inactive); in [9], -0.249 (inactive); in [10] it was -0.78; in [11] it was -1.54; in assay [12], 1.72; in assay [13], -0.854. Moreover, the z-score in assay [14] is -1.12; in assay [15], -1.68; in assay [16], 0.719; in assay [17], -0.0903 (inactive); in assay [18] it was -0.881; in assay [19], 0.0823. For the same compound, the z-score in assay [20] is -2.24 (inactive). The same compound registered a composite z-score in [2] of 0.0811.
As to `CN1C(=O)C2C(C1=O)C1C=C(c3ccc(CO)cc3)C2C(C2CC2)N1Cc1cc2c(cc1Br)OCO2` (stereo not given), the z-score in assay [1] was -0.515 (inactive); in assay [3] it was 19.5 (active); in [4], 3.1 (inactive); in assay [5] it was 1.2 (inactive); in assay [6] it was -0.898 (inactive); in [7], 1.05. The z-score in [8] was -1.18 (inactive); in assay [9] it was -1.04 (inactive); in assay [10], -0.488; in [11], 0.302; in assay [12] it was 0.575; in assay [13], 1.81. Besides, the z-score in assay [14] was -0.387; in [15], -1.75; in [16] it was 3.74; in [17], 0.673 (inactive); in assay [18], -0.73; in [19], -0.565. Besides, the z-score in assay [20] is -1.84 (inactive). The same compound came in with a composite z-score in assay [2] of 0.464.
In the case of `C=C[C@@H](C)[C@@H](OC(=O)Nc1ccc(OC)cc1)c1ccc(O)c2ccccc12`, the z-score in assay [1] is 0.0598 (inactive); in [3], 2.46 (inactive); in assay [4], 0.661 (inactive); in [5], 0.0162 (inactive); in assay [6], 0.354 (inactive); in assay [7] it was 0.382. Besides, the z-score in assay [8] is -5.9 (inactive); in assay [9], -1.81 (inactive); in [10] it was -0.437; in assay [11] it was -1.24; in assay [12], -0.336; in assay [13], -1.63. Besides, the z-score was -2.72 in assay [14]; -4.29 in assay [15]; -3.19 in assay [16]; -0.425 (inactive) in [17]; -1.13 in assay [18]; -1.23 in assay [19]. Also, in [20], the z-score was -0.527 (inactive). Besides, in assay [2], the composite z-score was -0.0222.
As for `O=P(NCC1(CC2(c3ccccc3)CO2)CC1)(c1ccccc1)c1ccccc1` (stereo not given), the z-score in [1] was -0.569 (inactive); in [3], 0.0174 (inactive); in assay [4] it was -0.505 (inactive); in assay [5], 0.424 (inactive); in assay [6] it was 0.297 (inactive); in [7], -0.242. Also, the z-score in assay [8] was -0.024 (inactive); in assay [9], 0.266 (inactive); in assay [10] it was -2.9; in assay [11] it was -1.08; in [12] it was -0.933; in assay [13] it was 0.676. Besides, the z-score in assay [14] was 0.116; in assay [15] it was 0.0906; in [16] it was -0.187; in assay [17], 0.48 (inactive); in assay [18] it was 0.125; in assay [19] it was -0.792. Moreover, the z-score in assay [20] was 0.316 (inactive). The compound also yielded a composite z-score in assay [2] of 0.315.
In the case of `CCCNC(=O)[C@@]1(C)c2ccccc2C(=O)N(Cc2cc(C(F)(F)F)cc(C(F)(F)F)c2)[C@H]1c1ccc(CO)cc1`, the z-score was -0.253 (inactive) in assay [1]; 4.6 (inactive) in assay [3]; -0.305 (inactive) in assay [4]; 1.97 (inactive) in assay [5]; -0.754 (inactive) in [6]; 1.49 in assay [7]. The z-score was -1.98 (inactive) in [8]; -3.17 (inactive) in [9]; -3.73 in assay [10]; -0.283 in [11]; 0.531 in [12]; 0.0751 in assay [13]. Also, the z-score in assay [14] is 0.341; in assay [15], -1.23; in [16], 1.22; in assay [17] it was -0.161 (inactive); in assay [18] it was -0.0935; in assay [19] it was -0.643. For the same compound, the z-score in [20] was 1.27 (inactive). The composite z-score in assay [2] is -0.0711.
With `CCCC[C@H]1OB(O)C[C@H]2C1=C(C)Cn1c(=O)n(-c3ccccc3)c(=O)n12`, the z-score was -2.02 (inactive) in [1]; 0.0016 (inactive) in [3]; 0.408 (inactive) in [4]; 0.393 (inactive) in assay [5]; 0.181 (inactive) in assay [6]; 0.441 in [7]. The z-score in assay [8] was -0.59 (inactive); in [9] it was -0.181 (inactive); in [10], -0.278; in assay [11], 0.673; in [12], 0.465; in [13] it was 0.173. Further, the z-score in assay [14] was -0.337; in assay [15] it was -0.108; in assay [16] it was 0.546; in assay [17], 0.299 (inactive); in [18], -0.903; in [19], -0.503. Also, in assay [20], the z-score was 0.0548 (inactive). Besides, in [2], the composite z-score is -0.677.
